Cav3 T inh = Cav3.2 calcium influx blockers – cell-based, Fluo-4 calcium fluorescence, FDSS, MLSMR library, primary screen; Voltage-dependent T-type calcium channel subunit alpha-1H (Homo sapiens), O95180; Cav3.2-expressing cells; stronger effect = lower value; B-score at 10 µM; 100,000 tested, 4% active; AID 449739, 2010;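 active means single-dose well whose peak fluorescence ratio is a statistical outlier from its plate by either plate-standardised score or position-corrected B-score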
CYP2C19 inh = blockers of cytochrome P450 2C19 activity – biochemical, luminescence, ADME assay, primary screen | 96,000 tested, 21% active | inhibition, % at 5 µM | CYP2C19 Supersomes, luciferin-H EGE luminescence, 30 min | P33261 | AID 778, 2007;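 active means CYP2C19 inhibition above a set limit at 5 µM in the primary screen, cut at about 50% in these data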;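 further: plate controls were negative control wells for no effect and 2.5 mM tranylcypromine positive control for full effect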
CYP2C9 activ = human CYP2C9 activators, primary screen, biochemical, luminescence; Cytochrome P450 2C9 (Homo sapiens), P11712; activation factor at 5 µM; recombinant CYP2C9, luciferin-H conversion; stronger effect = higher value; factor 1 = untreated enzyme, 0 = blocked; 96,000 tested, 1.4% active; AID 1024, 2008;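 active means activation factor of 2 or more for CYP2C9 at a 5 µM dose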;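 further: 0 = sulfaphenazole-blocked wells and 1 = vehicle-only wells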
Target sequence (P11712 whole entry, looked up): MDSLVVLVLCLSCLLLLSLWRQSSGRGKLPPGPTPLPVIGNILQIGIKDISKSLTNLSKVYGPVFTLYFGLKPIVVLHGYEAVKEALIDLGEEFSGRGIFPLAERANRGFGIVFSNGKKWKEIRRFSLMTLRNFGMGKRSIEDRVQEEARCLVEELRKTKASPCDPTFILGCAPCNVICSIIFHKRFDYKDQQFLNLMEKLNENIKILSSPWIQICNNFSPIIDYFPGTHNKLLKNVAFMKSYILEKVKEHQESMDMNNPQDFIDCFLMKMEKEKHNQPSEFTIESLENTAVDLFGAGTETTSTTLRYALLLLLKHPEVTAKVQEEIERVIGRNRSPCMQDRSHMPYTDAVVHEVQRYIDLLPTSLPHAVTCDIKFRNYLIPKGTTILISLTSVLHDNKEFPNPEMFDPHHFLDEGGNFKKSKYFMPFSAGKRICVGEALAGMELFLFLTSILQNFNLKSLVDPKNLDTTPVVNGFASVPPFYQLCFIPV
CYP2C19 act = human CYP2C19 activators, primary screen, biochemical, luminescence; AID 1025, 2008; recombinant CYP2C19, luciferin-H EGE luminescence; stronger effect = higher value; 0 = fully inhibited enzyme, 1 = untreated enzyme; 96,000 tested, under 10 active; activation factor at 5 µM; Cytochrome P450 2C19 (Homo sapiens), P33261;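 active means activation factor of at least 2 at 5 µM in the primary screen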;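 further: 0 = wells with 2.5 mM tranylcypromine and 1 = vehicle-only wells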
CYP2C9 inh = blockers of cytochrome P450 2C9 activity – biochemical, luminescence, ADME assay, primary screen | P11712 | CYP2C9 Supersomes, luciferin-H conversion | inhibition, % at 5 µM | 96,000 tested, 20% active;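 active means blocking of liver enzyme CYP2C9 beyond about 50% at 5 µM, limit read from the data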
Starred values were filed as active, the others as inactive; . = no result shown. In the library only some 27% were active in any assay of this set; here they are far more common.

SMILES | Cav3 T inh | CYP2C19 inh | CYP2C9 activ | CYP2C19 act | CYP2C9 inh
CCN(CC(=O)NCc1cccs1)c1ccc(S(=O)(=O)N2CCOCC2)cn1 | 0.837 | -4.7 | 0.4 | 1 | 57.3*
CCc1ccc(NC(=O)CSc2nc3n[nH]c(C)c3c(=N)n2-c2cccc(OC)c2)cc1 | -3.34 | . | . | . | .
Cc1cc2oc(=O)cc(CN3CCN(C/C=C/c4ccccc4)CC3)c2cc1O | -3.78 | 45.3 | 0.2 | 0.5 | 83.9*
N#Cc1nc(COc2ccccc2F)oc1NCCc1ccccc1 | . | 87.5* | 0.1 | 0.1 | 88.0*
Cc1cc(Cl)c(S(N)(=O)=O)cc1OCC(N)=O | -0.231 | -5.0 | 1 | 1.1 | -4.1
COc1ccccc1NC(=O)CCn1c(=O)sc2ccccc21 | -0.15 | . | . | . | .
COc1ccc2[nH]c(C)c(CCN(Cc3cccs3)C(=S)Nc3cccc(F)c3)c2c1 | -3.82 | 78.2* | 0 | 0.2 | 98.0*
CC1CCCN(C(=O)C2CCN(CCCc3ccccc3)CC2)C1 (configuration not stated) | 1.1 | -12.0 | 1.1 | 1.1 | -6.7
CNC(=S)NNC(=O)Cc1ccc(OC)c(OC)c1 | 0.0387 | -20.3 | 1.2 | 1.2 | -20.5
CCOC(=O)c1ccc(NCc2ccncc2)cc1 | 0.0419 | . | . | . | .
C=C(C)COc1ccc(-c2[nH]ncc2-c2ccccc2OC)c(O)c1 | -3.44 | 74.7* | 0.1 | 0.3 | 89.3*
CCOC(=O)N1CCN(C(=O)CCc2ccc(S(=O)(=O)NCCc3ccccc3)cc2)CC1 | 0.488 | 82.3* | 0.2 | 0.2 | 77.7*
Cc1ccc(SCC(=O)Nc2ccc(-c3nnc(-c4ccco4)o3)cc2)cc1 | -2.16 | 35.7 | 0.1 | 0.6 | 89.6*
Nn1cc(-c2ccccc2)nc1SCC(=O)N1CCN(S(=O)(=O)c2ccc(Cl)cc2)CC1 | -1.53 | 6.2 | 0.9 | 0.9 | 12.1
CCn1c(SCC(=O)N2CCC(C(N)=O)(N3CCCCC3)CC2)nnc1-c1ccccc1 | 0.0446 | . | . | . | .
Cn1c(=O)oc2cc(S(=O)(=O)N3CCC(C(=O)N4CCN(c5ccccc5)CC4)CC3)ccc21 | -0.758 | -8.8 | 1.3 | 1.1 | -31.2
Cc1nnc(SCC(C)C)[nH]c1=O | 0.092 | 9.2 | 0.8 | 0.9 | 20.2
CCCn1nnnc1NC(=O)c1ccc(C)cc1Cl | -0.58 | 37.8 | 0.7 | 0.6 | 26.5
Cn1c(N)c(C(=O)c2ccccc2)c(=O)n(C)c1=O | -0.733 | 6.8 | 0.9 | 0.9 | 6.7
CN(CCNC(=O)c1cccc(N2CCCC2=O)c1)Cc1ccccc1 | -0.0128 | 17.9 | 0.8 | 0.8 | 20.5
Cc1ccc(-n2nnc3c(SCC(=O)NCC4CCCO4)ncnc32)cc1 (configuration not stated) | 0.492 | 44.9 | 0.4 | 0.6 | 63.9*
CC1CC(NC(=O)Cc2ccc(Br)cc2)CC(C)(C)C1 (configuration not stated) | -7.44* | . | . | . | .
Cc1cc2cc(CN(Cc3ccc4c(c3)OCO4)C(=O)c3cnccn3)c3nnnn3c2cc1C | -1.01 | 60.6* | 0.4 | 0.4 | 63.2*
CCOC(=O)c1oc2ccccc2c1CN1CCN(c2ccccc2)CC1 | -4.77* | 51.7* | 0.5 | 0.5 | 48.1
CC1(C)Cc2ccccc2-c2nc(NCCO)n(-c3ccccc3)c(=O)c21 | -1.22 | 61.4* | 0.7 | 0.4 | 34.6
SMILES | Cav3 T inh | CYP2C19 inh | CYP2C9 activ | CYP2C19 act | CYP2C9 inh
Cc1nn(-c2ccccc2)c(Cl)c1C(=O)OC(C)C(=O)NC(=O)NC1CCCCC1 (configuration not stated) | -2.29 | 39.1 | 0.5 | 0.6 | 54.9*
COCC(=O)Nc1sc2c(c1C(=O)OC)CCC(C)C2 (configuration not stated) | -1.62 | 7.2 | 0.7 | 0.9 | 28.8
Cc1nc(-c2ccc(Cl)cc2)sc1C1(C)CC(c2cccc([N+](=O)[O-])c2)=NO1 (configuration not stated) | -0.557 | . | . | . | .
Cc1cccc(N2CCN(C(=O)Cn3cnc4c3c(=O)n(C)c(=O)n4C)CC2)c1C | 1.62 | . | . | . | .
CC(C)(CN=C1NS(=O)(=O)c2ccccc21)CNC(=O)CN1C(=O)c2ccccc2C1=O | 0.926 | 22.3 | 0.5 | 0.8 | 46.5
COC(=O)c1[nH]c2cc(OC)ccc2c1NC(=O)CCN1CCN(c2ccccc2)CC1 | 0.287 | -12.5 | 0.3 | 1.1 | 66.9*
O=C(NCc1ccccc1)c1ccc(CN(c2ccccn2)S(=O)(=O)c2ccccc2)cc1 | 2.01 | 0.7 | 0.6 | 1 | 40.3
COc1ccc(CCNC(=O)c2ccc(NS(=O)(=O)c3c(C)noc3C)cc2)cc1OC | 0.685 | 10.8 | 0.4 | 0.9 | 63.7*
Cn1cccc1Cc1nnc(SCC(=O)Nc2ccc(Cl)cc2)n1-c1ccc(F)cc1 | -9.77* | 53.6* | 0.4 | 0.5 | 57.8*
CCCOc1ccc(C2C(C(=O)c3ccco3)=C(O)C(=O)N2CCCn2ccnc2)cc1 (configuration not stated) | . | 25.2 | 0.4 | 0.7 | 60.6*
CCCCCCC(=O)Nc1nc(C)c(-c2csc(Nc3ccc(Cl)cc3)n2)s1 | -1.38 | 11.9 | 0.7 | 0.9 | 27.3
CN(Cc1cc2ccccc2[nH]c1=O)S(=O)(=O)c1ccccc1 | . | 78.7* | 0.5 | 0.2 | 45.1
Cc1cc(NC(=O)CSc2nnc(COc3ccccc3)n2Cc2ccco2)no1 | 0.919 | -2.4 | 0.6 | 1 | 38.4
Cc1ccccc1NS(=O)(=O)c1cc(C(=O)NCc2ccco2)ccc1C | -0.456 | 37.0 | 0.3 | 0.6 | 68.7*
CC1(C)Cc2ccccc2C(NNC(=O)c2ccncc2)=N1 | 0.0189 | -0.3 | 1 | 1 | -2.0
CCOC(=O)c1oc2ccc(S(=O)(=O)n3nc(-c4ccccc4)cc3N)cc2c1C | -0.552 | 31.0 | 0 | 0.7 | 97.7*
CN(Cc1ccccc1)S(=O)(=O)c1ccc(Cl)nc1 | 0.213 | 70.2* | 0.8 | 0.3 | 16.9
O=C(CCCN1C(=O)c2ccccc2C1=O)Nc1c(C(=O)C2CC2)oc2ccccc12 | 0.526 | 20.1 | 0.6 | 0.8 | 43.7
COc1ccccc1C1CC(c2ccc(C)cc2)Nc2ncnn21 (configuration not stated) | -1.83 | 88.1* | 0.7 | 0.1 | 30.6
